In the supplement of paper PMC13380429:
Structures can show the parent of a compound that is named as a salt.

System: Vero E6 infected with SARS-CoV-2
Experiment: inhibition of SARS-CoV-2 cytopathic effect; higher = more antiviral protection, active = above 15
Settings: 48 h

Measured: inhibition of SARS-CoV-2 cytopathic effect

CC[C@@H](c1cccc(O)c1)[C@@H](C)CN(C)C [Tapentadol (hydrochloride)]
inactive: 1 nM 2% | 8.33 nM 1.05% | 100 nM 1.07% | 833.33 nM 3.03% | 10000 nM -0.29%

COc1cc(NS(=O)(=O)c2ccc(N)cc2)nc(OC)n1 [sulphadimethoxine]
inactive: 1 nM -0.84% | 8.33 nM -2.06% | 100 nM 2.74% | 833.33 nM -1.94% | 10000 nM -0.74%

COc1ccc(O)cc1 [mequinol]
inactive: 1 nM 2.15% | 8.33 nM -1.51% | 100 nM 2.67% | 833.33 nM 1.18% | 10000 nM 2.53%

O=S(=O)(O)Oc1ccc(C(c2ccc(OS(=O)(=O)O)cc2)c2ccccn2)cc1 [sodium-picosulfate]
inactive: 1 nM -1.14% | 8.33 nM -0.13% | 100 nM 0.34% | 833.33 nM 5.9% | 10000 nM -5.74%

COc1ccc2ccc(=O)oc2c1CC=C(C)C [osthol]
inactive: 1 nM 2.39% | 8.33 nM 6.22% | 100 nM 1.91% | 833.33 nM 3.87% | 10000 nM 2.49%

CC(C)OC(=O)C1=CN(C(=O)c2ccc(F)c(F)c2)CC(C)(C)c2c1[nH]c1ccccc21
inactive: 1 nM -2.29% | 8.33 nM -1.15% | 100 nM -3.38% | 833.33 nM -4.11% | 10000 nM -3.87%

CCn1cc(C(=O)O)c(=O)c2cnc(N3CCCC3)nc21 [piromidic-acid]
inactive: 1 nM -0.85% | 8.33 nM 1.01% | 100 nM 0.19% | 833.33 nM -0.21% | 10000 nM -1.75%

CN1[C@@H]2CC[C@H]1C[C@@H](OC(=O)c1cc(Cl)cc(Cl)c1)C2 [bemesetron]
inactive: 1 nM -0.2% | 8.33 nM 0.56% | 100 nM 0.85% | 833.33 nM 0.1% | 10000 nM 2.26%

CCn1c(-c2nonc2N)nc2c(C#CC(C)(C)O)ncc(OC[C@H]3CCCNC3)c21
inactive: 1 nM 2.55% | 8.33 nM 4.66% | 100 nM 3.53% | 833.33 nM 5.33% | 10000 nM 4.74%

CN(C)CC/C=C1/c2ccccc2COc2ccccc21 [doxepin]
inactive: 1 nM -0.79% | 8.33 nM 1.36% | 100 nM 1.85% | 833.33 nM -1.94% | 10000 nM -2.1%

CC(=O)c1ccc2c(c1)N(CCCN(C)C)c1ccccc1S2 [acepromazine]
inactive: 1 nM -0.95% | 8.33 nM 1.58% | 100 nM -2.17% | 833.33 nM -3.24% | 10000 nM -1.2%

O=C1Nc2ccccc2/C1=C1/Nc2ccccc2C1=O [indirubin]
inactive: 1 nM -0.6% | 8.33 nM -1.11% | 100 nM -0.33% | 833.33 nM 1.04% | 10000 nM 0.51%

CCCCC[C@H](O)/C=C/[C@H]1[C@H](O)CC(=O)[C@@H]1C/C=C\CCCC(=O)O [dinoprostone]
inactive: 1 nM -2.72% | 8.33 nM 0.16% | 100 nM -4.2% | 833.33 nM 0.3% | 10000 nM 0.05%

CC(C)COc1ccc(CNC(=O)N(Cc2ccc(F)cc2)C2CCN(C)CC2)cc1 [pimavanserin]
active: 10000 nM 24%
inactive: 1 nM -1.81% | 8.33 nM -0.8% | 100 nM 0.2% | 833.33 nM -0.47%

OCCNC1CCCc2c1[nH]c1ccc(-c3ccccc3)cc21 (stereo not given) [casin]
inactive: 1 nM -1.66% | 8.33 nM 3% | 100 nM 1.22% | 833.33 nM -2.43% | 10000 nM 14.4%

COc1ccc2[nH]c(I)c(CCNC(C)=O)c2c1 [2-iodomelatonin]
inactive: 1 nM 3.34% | 8.33 nM 4.46% | 100 nM 0.99% | 833.33 nM 0.89% | 10000 nM 0.94%

CCCc1c(OCCCOc2ccc(OCC(=O)O)cc2)ccc(C(C)=O)c1O
inactive: 1 nM 3.84% | 8.33 nM -0.07% | 100 nM 1.16% | 833.33 nM 1.63% | 10000 nM 1.76%

O=C(/C=C/c1c(C(=O)O)[nH]c2cc(Cl)cc(Cl)c12)Nc1ccccc1 [gavestinel]
inactive: 1 nM -3.94% | 8.33 nM -3.2% | 100 nM -2.69% | 833.33 nM -2.17% | 10000 nM -3.95%

Cc1ccsc1/C=C/C1=NCCCN1C [morantel]
inactive: 1 nM -0.99% | 8.33 nM -3.26% | 100 nM -2.09% | 833.33 nM -5.69% | 10000 nM -0.33%

CN1CCN(Cc2ccc(Nc3ncc(Cl)c(Nc4ccccc4S(=O)(=O)N(C)C)n3)cc2)CC1
inactive: 1 nM 1.64% | 8.33 nM 0.81% | 100 nM 2.68% | 833.33 nM -8.19% | 10000 nM -10.2%
